Common to all, as to test: DAPPL (digital affinity profiling via proximity ligation, sequencing); 10 mM Tris-HCl pH 7.5, 50 mM NaCl, 1 mM DTT, 4% glycerol, room temperature, 30 min; GST-TFs on glutathione beads, 16-mer random dsDNA library, 0.1% formaldehyde crosslink after washing; high values mean tight binding
Common to all, as to conditions: protein: recombinant; tags: N-terminal GST; dsDNA, one strand shown

For one assay, the target named is T1, FLI1 (Homo sapiens, UniProt Q01543 1-452).
T1 sequence: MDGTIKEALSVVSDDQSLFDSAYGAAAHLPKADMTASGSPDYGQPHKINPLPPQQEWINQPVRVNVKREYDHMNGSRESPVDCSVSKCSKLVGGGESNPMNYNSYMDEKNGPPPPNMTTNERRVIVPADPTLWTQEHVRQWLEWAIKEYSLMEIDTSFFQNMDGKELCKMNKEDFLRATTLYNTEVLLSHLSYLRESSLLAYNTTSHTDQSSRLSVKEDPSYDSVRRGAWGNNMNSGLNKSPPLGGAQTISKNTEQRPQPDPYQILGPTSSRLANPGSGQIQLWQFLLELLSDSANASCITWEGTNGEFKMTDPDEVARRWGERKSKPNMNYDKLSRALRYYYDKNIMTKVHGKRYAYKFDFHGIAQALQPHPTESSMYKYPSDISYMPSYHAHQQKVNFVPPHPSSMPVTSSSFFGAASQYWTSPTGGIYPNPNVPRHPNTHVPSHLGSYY
In short, it runs like this: (§1)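 Binding signal is defined as a hexamer's read frequency for one factor over its frequency for the tag-only sample. To obtain reads, GST-fused human transcription factors were expressed in yeast, captured on glutathione beads, barcoded with DNA and pooled with that sample. Pools met 200 nmole of a 16-mer random double-stranded DNA library in Tris/NaCl/DTT/glycerol buffer for 30 min at room temperature before washing, 0.1% formaldehyde crosslinking, proximity ligation (BsaI/T4 ligase, 1 h, 37 °C), PCR and Illumina NextSeq500 sequencing.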

In a further assay the target is T2, ELK1 (Homo sapiens, UniProt P19419 1-428).
T2 sequence: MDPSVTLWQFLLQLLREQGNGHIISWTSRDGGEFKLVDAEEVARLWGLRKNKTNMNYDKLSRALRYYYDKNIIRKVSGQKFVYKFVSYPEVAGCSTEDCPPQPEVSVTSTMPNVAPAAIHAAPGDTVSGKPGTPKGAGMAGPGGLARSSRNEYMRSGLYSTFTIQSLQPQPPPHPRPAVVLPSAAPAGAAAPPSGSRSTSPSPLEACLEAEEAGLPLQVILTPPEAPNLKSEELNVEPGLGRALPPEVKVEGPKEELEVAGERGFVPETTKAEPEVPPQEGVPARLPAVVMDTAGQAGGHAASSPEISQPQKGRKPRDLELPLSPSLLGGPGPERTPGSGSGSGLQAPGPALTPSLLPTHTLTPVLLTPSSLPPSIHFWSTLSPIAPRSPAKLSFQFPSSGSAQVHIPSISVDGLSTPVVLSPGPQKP
A digest of the protocol:
as §1

The next assay concerns the target T3, GABPA (Homo sapiens, UniProt Q06546 1-454).
T3 sequence: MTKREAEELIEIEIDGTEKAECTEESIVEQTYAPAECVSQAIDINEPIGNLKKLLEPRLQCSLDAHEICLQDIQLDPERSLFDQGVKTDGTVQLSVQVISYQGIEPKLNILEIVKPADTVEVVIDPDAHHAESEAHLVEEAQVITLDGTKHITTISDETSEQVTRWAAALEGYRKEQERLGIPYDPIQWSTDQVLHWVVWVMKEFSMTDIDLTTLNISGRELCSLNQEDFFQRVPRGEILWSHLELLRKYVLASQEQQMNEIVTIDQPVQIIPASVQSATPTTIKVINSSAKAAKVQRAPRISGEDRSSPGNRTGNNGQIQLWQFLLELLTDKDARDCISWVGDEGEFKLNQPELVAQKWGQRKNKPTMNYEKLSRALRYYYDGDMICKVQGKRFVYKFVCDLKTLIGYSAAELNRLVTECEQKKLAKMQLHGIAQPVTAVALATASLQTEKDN
In short, it runs like this: as §1

In a further assay the target is T4, ERG (Homo sapiens, UniProt P11308 1-479).
T4 sequence: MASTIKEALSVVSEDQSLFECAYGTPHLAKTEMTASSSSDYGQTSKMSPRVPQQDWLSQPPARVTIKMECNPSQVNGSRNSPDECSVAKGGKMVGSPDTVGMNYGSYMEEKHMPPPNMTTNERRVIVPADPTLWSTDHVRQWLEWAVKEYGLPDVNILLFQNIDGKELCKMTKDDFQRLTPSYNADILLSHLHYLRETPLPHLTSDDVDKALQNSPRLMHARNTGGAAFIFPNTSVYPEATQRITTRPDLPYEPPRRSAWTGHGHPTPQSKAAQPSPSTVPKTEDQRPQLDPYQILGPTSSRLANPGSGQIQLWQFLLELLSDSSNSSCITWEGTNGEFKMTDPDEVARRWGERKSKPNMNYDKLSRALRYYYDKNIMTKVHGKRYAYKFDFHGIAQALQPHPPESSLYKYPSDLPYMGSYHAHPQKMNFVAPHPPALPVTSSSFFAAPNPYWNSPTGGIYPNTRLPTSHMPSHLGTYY
A digest of the protocol:
as §1

The next assay concerns the target ELF1 (Homo sapiens, UniProt P32519 1-619). In short, it runs like this: as §1
Another assay addresses T5, EHF (Homo sapiens, UniProt Q9NZC4 1-300).
T5 sequence: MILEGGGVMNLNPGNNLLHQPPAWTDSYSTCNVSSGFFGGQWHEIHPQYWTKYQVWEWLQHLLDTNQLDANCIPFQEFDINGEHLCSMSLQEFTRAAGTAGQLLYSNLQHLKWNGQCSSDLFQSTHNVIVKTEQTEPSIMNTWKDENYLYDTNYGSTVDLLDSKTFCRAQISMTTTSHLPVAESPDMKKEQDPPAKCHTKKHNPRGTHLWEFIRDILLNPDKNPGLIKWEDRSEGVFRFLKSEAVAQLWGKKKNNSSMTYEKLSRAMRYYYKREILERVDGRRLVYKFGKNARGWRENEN
A digest of the protocol: as §1

The next assay deals with SPI1 (Homo sapiens, UniProt P17947 1-270). In short, it runs like this: as §1
The next assay addresses SPIB (Homo sapiens, UniProt Q01892 1-262). A digest of the protocol: as §1
The target in the next assay is T6, ELK3 (Homo sapiens, UniProt P41970 1-407).
T6 sequence: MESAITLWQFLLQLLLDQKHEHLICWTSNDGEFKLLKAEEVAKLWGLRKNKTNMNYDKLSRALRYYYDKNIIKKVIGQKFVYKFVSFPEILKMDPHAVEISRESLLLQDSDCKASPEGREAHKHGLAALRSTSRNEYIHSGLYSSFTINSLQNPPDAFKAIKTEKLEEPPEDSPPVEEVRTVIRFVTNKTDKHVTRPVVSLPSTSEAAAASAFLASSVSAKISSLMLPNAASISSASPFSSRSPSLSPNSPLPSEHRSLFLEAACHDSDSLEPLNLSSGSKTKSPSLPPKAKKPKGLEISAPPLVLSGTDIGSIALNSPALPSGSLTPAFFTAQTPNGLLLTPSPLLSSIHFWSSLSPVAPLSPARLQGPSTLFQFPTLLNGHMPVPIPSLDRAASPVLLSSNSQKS
A digest of the protocol:
as §1

Chain of ELF1 (P32519 whole entry): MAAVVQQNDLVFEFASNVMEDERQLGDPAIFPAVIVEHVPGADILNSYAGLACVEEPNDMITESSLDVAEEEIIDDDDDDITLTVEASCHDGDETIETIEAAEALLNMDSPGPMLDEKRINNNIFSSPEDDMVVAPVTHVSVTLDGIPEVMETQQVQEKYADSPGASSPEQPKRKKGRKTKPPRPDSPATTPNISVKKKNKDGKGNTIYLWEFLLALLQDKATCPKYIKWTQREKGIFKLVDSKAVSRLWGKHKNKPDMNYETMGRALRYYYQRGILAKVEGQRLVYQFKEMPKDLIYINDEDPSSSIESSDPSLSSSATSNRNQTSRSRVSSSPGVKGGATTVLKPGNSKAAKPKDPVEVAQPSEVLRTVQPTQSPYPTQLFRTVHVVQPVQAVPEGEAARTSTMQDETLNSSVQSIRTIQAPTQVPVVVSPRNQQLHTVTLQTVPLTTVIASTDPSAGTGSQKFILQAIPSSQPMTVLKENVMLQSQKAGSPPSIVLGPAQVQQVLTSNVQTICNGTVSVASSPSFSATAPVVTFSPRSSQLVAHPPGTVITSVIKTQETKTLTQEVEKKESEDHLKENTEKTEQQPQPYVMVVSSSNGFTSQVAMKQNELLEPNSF
Chain of SPIB (Q01892 whole entry): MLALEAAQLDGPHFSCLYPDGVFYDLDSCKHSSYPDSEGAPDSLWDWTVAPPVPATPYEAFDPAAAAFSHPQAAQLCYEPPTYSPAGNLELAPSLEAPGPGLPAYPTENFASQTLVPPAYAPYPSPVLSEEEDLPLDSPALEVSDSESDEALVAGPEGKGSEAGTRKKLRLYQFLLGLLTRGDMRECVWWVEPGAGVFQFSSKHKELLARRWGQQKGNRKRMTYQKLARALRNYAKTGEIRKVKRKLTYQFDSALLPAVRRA

For the sequence CCAATC, the binding signal with FLI1 was 1.21 fold enrichment (6-mer frequency, TF over GST control); with ELK1, 1.14 fold enrichment (6-mer frequency, TF over GST control); with GABPA, 1.2 fold enrichment (6-mer frequency, TF over GST control); in the assay with ERG it was 1.12 fold enrichment (6-mer frequency, TF over GST control); in the assay with ELF1, 1.23 fold enrichment (6-mer frequency, TF over GST control); in the assay with EHF it was 1 fold enrichment (6-mer frequency, TF over GST control). Moreover, the binding signal with SPI1 was 1.14 fold enrichment (6-mer frequency, TF over GST control); with SPIB, 1.1 fold enrichment (6-mer frequency, TF over GST control); with ELK3, 1.22 fold enrichment (6-mer frequency, TF over GST control).
In the case of ATGATA, the binding signal with FLI1 is 1.22 fold enrichment (6-mer frequency, TF over GST control); with ELK1, 1.23 fold enrichment (6-mer frequency, TF over GST control); with GABPA, 1.16 fold enrichment (6-mer frequency, TF over GST control); with ERG, 1.26 fold enrichment (6-mer frequency, TF over GST control); with ELF1, 1.24 fold enrichment (6-mer frequency, TF over GST control); with EHF, 1.32 fold enrichment (6-mer frequency, TF over GST control). Moreover, the binding signal was 1.2 fold enrichment (6-mer frequency, TF over GST control) in the assay with SPI1; 1.21 fold enrichment (6-mer frequency, TF over GST control) with SPIB; 1.34 fold enrichment (6-mer frequency, TF over GST control) with ELK3.
As for TATTTG, the binding signal with FLI1 was 1.52 fold enrichment (6-mer frequency, TF over GST control); with ELK1, 1.41 fold enrichment (6-mer frequency, TF over GST control); in the assay with GABPA, 1.43 fold enrichment (6-mer frequency, TF over GST control); with ERG, 1.47 fold enrichment (6-mer frequency, TF over GST control); in the assay with ELF1 it was 1.35 fold enrichment (6-mer frequency, TF over GST control); in the assay with EHF, 1.45 fold enrichment (6-mer frequency, TF over GST control). In addition, the binding signal with SPI1 was 1.46 fold enrichment (6-mer frequency, TF over GST control); in the assay with SPIB, 1.46 fold enrichment (6-mer frequency, TF over GST control); with ELK3 it was 1.39 fold enrichment (6-mer frequency, TF over GST control).
As for GCTACT, the binding signal with FLI1 is 1.37 fold enrichment (6-mer frequency, TF over GST control); in the assay with ELK1, 1.25 fold enrichment (6-mer frequency, TF over GST control); with GABPA, 1.32 fold enrichment (6-mer frequency, TF over GST control); with ERG, 1.38 fold enrichment (6-mer frequency, TF over GST control); with ELF1 it was 1.35 fold enrichment (6-mer frequency, TF over GST control); with EHF, 1.33 fold enrichment (6-mer frequency, TF over GST control). Moreover, the binding signal in the assay with SPI1 is 1.27 fold enrichment (6-mer frequency, TF over GST control); with SPIB it was 1.23 fold enrichment (6-mer frequency, TF over GST control); with ELK3, 1.29 fold enrichment (6-mer frequency, TF over GST control).
Consider TCTCTC, for which the binding signal with FLI1 is 1.37 fold enrichment (6-mer frequency, TF over GST control); with ELK1, 1.27 fold enrichment (6-mer frequency, TF over GST control); in the assay with GABPA, 1.36 fold enrichment (6-mer frequency, TF over GST control); with ERG, 1.22 fold enrichment (6-mer frequency, TF over GST control); in the assay with ELF1, 1.35 fold enrichment (6-mer frequency, TF over GST control); with EHF it was 1.36 fold enrichment (6-mer frequency, TF over GST control). Further, the binding signal with SPI1 was 1.39 fold enrichment (6-mer frequency, TF over GST control); in the assay with SPIB, 1.31 fold enrichment (6-mer frequency, TF over GST control); with ELK3, 1.36 fold enrichment (6-mer frequency, TF over GST control).
As to ATCTGG, the binding signal was 1.19 fold enrichment (6-mer frequency, TF over GST control) with FLI1; 1.01 fold enrichment (6-mer frequency, TF over GST control) in the assay with ELK1; 1.17 fold enrichment (6-mer frequency, TF over GST control) with GABPA; 1.14 fold enrichment (6-mer frequency, TF over GST control) in the assay with ERG; 1.18 fold enrichment (6-mer frequency, TF over GST control) in the assay with ELF1; 1.12 fold enrichment (6-mer frequency, TF over GST control) with EHF. For the same sequence, the binding signal with SPI1 was 1.12 fold enrichment (6-mer frequency, TF over GST control); with SPIB, 1.14 fold enrichment (6-mer frequency, TF over GST control); with ELK3, 1.09 fold enrichment (6-mer frequency, TF over GST control).
For ATGCAA, the binding signal with FLI1 was 1.32 fold enrichment (6-mer frequency, TF over GST control); in the assay with ELK1, 1.26 fold enrichment (6-mer frequency, TF over GST control); with GABPA, 1.27 fold enrichment (6-mer frequency, TF over GST control); in the assay with ERG, 1.29 fold enrichment (6-mer frequency, TF over GST control); with ELF1 it was 1.25 fold enrichment (6-mer frequency, TF over GST control); in the assay with EHF, 1.25 fold enrichment (6-mer frequency, TF over GST control). Further, the binding signal with SPI1 is 1.2 fold enrichment (6-mer frequency, TF over GST control); with SPIB, 1.26 fold enrichment (6-mer frequency, TF over GST control); in the assay with ELK3, 1.18 fold enrichment (6-mer frequency, TF over GST control).

The record behind these values is article PMC7862700, “An all-to-all approach to the identification of sequence-specific readers for epigenetic DNA modifications on cytosine”.
